Among all 190,000 compounds or so, about 270 (0.14%) were called active. About 2% were inconclusive and are not listed. Shown is part of a subset that was picked to be rich in actives. Unmarked numbers belong to inactive results.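 The calls were made as follows: active = GTP binding activity at least 20% away from the 100% baseline, either lowered as inhibitor or raised as activator; inconclusive = flagged as likely green fluorescent, judged across all proteins in the well; inactive = the rest.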
The molecules below were run against GTPase HRas (Homo sapiens) (UniProt P01112) (assay: modulators of GTP binding to HRas wildtype, primary screen, biochemical, bead-based flow cytometry, multiplex (AID 759;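 also: 0% = unlabeled GTP competition control and 100% = no-compound control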)). Conditions: GST-Ras wt beads, Bodipy-FL-GTP binding, at 10 µM, actives lie on both sides.
Chain of GTPase HRas (Homo sapiens) (P01112 whole entry, looked up): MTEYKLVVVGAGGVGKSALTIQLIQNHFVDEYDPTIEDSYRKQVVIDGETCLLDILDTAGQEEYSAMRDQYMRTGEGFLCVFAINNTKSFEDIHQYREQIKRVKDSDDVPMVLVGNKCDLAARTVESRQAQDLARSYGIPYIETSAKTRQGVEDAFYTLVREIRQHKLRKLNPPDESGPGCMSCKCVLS

Row | Structure (SMILES) | GTP binding activity
1 | CCCC(C)n1[nH]c(=O)c2c1NC(=O)CSC2c1ccc(OC)c(OC)c1 (stereo not given) | 98%
2 | Cc1ccsc1C(=O)C1CCCN(Cc2ccc(O)cc2)C1 (stereo not given) | 98%
3 | CC1=CC(=Cc2sc3ccccc3[n+]2C)C=C(C)O1 | 103%
4 | CCOc1ccc(C2SCC(=O)Nc3c2c(C)nn3C2CCOC(C)(C)C2)cc1 (stereo not given) | 73% (active)
5 | COc1ccc(CN2C(=O)NC(=O)/C(=C\c3ccc(OC)c(OC)c3OC)C2=O)cc1 | 97%

From PubChem BioAssay AID759 (NMMLSC, 2007)
